Source: PubChem (Bradner/Qi Labs at DFCI)
CBX7 AlphaScr – CBX7 inhibition, primary AlphaScreen; 66,000 compounds, 1.1% hits; AID 1224903; normalised signal (fraction of DMSO) (test concentration not listed); O95931; AlphaScreen His6-CBX7 / biotin-H3K27me3 peptide binding; active compounds read low; in the data active = normalised signal below about 0.5
Target sequence (O95931 whole entry, looked up): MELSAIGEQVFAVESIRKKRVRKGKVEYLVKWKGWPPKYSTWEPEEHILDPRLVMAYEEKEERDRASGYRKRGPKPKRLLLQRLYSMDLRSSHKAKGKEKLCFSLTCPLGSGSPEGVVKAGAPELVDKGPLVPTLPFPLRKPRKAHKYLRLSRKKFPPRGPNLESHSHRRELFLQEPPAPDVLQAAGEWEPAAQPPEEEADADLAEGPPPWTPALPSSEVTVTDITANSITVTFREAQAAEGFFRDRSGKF
A number is an active result; - = inactive; ! = not active in a repeat. This is one part of a sample in which hits are shown more often than they occur.

SMILES | CBX7 AlphaScr
CC(=O)Nc1ccc2oc(-c3cccc(C)c3)nc2c1 | -
CCCCCCc1cc(-c2[nH]ncc2-c2ccc(Br)cc2)c(O)cc1OC | -
N#Cc1cccc(Cn2c(-c3nonc3N)nc3ccccc32)c1 | -
CN(c1ccccc1)S(=O)(=O)c1ccc(C(=O)Nc2nnc(C3CC3)o2)cc1 | -
COc1ccc(S(=O)(=O)NCCc2c(C)[nH]c3ccc(C)cc23)c2ccccc12 | -
Fc1ccccc1-c1nc(NCc2ccccn2)c2ccccc2n1 | -
O=C(Nc1nc(-c2ccncc2)cs1)c1ccc(S(=O)(=O)N2CCCCCC2)cc1 | -
COc1ccccc1CNS(=O)(=O)c1ccc2[nH]cc(C(=O)O)c(=O)c2c1 | -
Cc1cc(Cl)ccc1NC(=O)CC1Sc2ccccc2NC1=O (stereo not given) | -
Cc1cccc(NC(=O)C(=O)NCCCn2ccnc2)c1 | 0.418
CCc1ccc(OCc2nnc(NC(=O)c3ccccc3F)s2)cc1 | -
COc1ccc(NC(CNS(=O)(=O)c2ccc(Cl)cc2)c2ccccc2)cc1 (stereo not given) | -
COc1cccc(NC(=O)C(CC(C)C)NS(=O)(=O)c2ccc3nc(C)sc3c2)c1 (stereo not given) | -
COc1ccccc1OCCCCc1c(C)n[nH]c1C | -
O=C(CN1C(=O)c2ccccc2S1(=O)=O)Nc1ccccc1F | -
Cc1nc2c(-c3ccc(F)cc3)c(C)nn2c(C)c1CCC(=O)NCCC(C)C | -
COc1cc(Nc2nc(-c3ccc(C4CCCCC4)cc3)cs2)c(OC)cc1Cl | 0.459!
COCc1nnc(NC(=O)c2ccc(S(=O)(=O)N(C)c3ccccc3)cc2)o1 | -
CCc1nnc(NC(=O)c2ncn[nH]2)s1 | 0.382
C=CCc1cc(C)ccc1OCC(O)CN1CCN(c2ccccc2)CC1 (stereo not given) | 0.382
COc1ccc(C2C(Oc3ccc(Cl)cc3)C(=O)N2c2ccc(F)cc2)cc1OC (stereo not given) | -
Cc1ccc(Nc2nc(-c3c(C)nc4sccn34)cs2)c(C)c1 | 0.42!
CCCN(CCC)S(=O)(=O)c1ccc(C(=O)Nc2nnc(-c3ccc(Cl)s3)o2)cc1 | -
Cc1cccn2c(Nc3ccc4c(c3)OCCO4)c(-c3ccc(Cl)cc3)nc12 | 0.479
CC1CCCCN1S(=O)(=O)c1ccc(C(=O)Nc2nc(-c3ccncc3)cs2)cc1 (stereo not given) | -
SMILES | CBX7 AlphaScr
COc1ccccc1Nc1nc(-c2c(C)nc3ccccn23)cs1 | -
COCCOc1cc([N+](=O)[O-])cc2c1C(=O)Nc1ccccc1O2 | -
O=C(NCc1ccc(F)cc1)c1cc(-c2cccc(Cl)c2)on1 | -
N#Cc1nc(-c2ccccc2)oc1N1CCOCC1 | -
C=CCN(CC=C)S(=O)(=O)c1ccc(C(=O)Nc2sc3c(c2C(=O)OC)CCN(C)C3)cc1 | -
Cc1cccc(OCCn2c(NC(=O)c3ccccc3Cl)nc3ccccc32)c1 | 0.34
O=C(c1ccc2c(c1)N(Cc1ccc(F)cc1)CCS2)N1CCN(c2ccccc2)CC1 | -
COc1ccc(NC2c3ccccc3C(=O)N2c2ccc(Cl)cc2)cc1 (stereo not given) | 0.419
Cc1ccnc(Nc2nc(-c3c(C)nc4cc(C)ccn34)cs2)c1 | -
CC(C)c1ccc(C(c2ccccc2)N2CCN(C(=O)CCc3c[nH]c4ccccc34)CC2)cc1 (stereo not given) | -
Cc1ccc(-c2nc3ccccn3c2Nc2ccc3c(c2)OCCO3)cc1 | -
O=S(=O)(c1cc(Cl)ccc1Cl)n1c(/C=C/c2ccc(F)cc2)nc2ccccc21 | -
COc1ccc(/C=C/c2cc(C(F)(F)F)[nH]c(=O)n2)cc1OC | -
Cc1ccccc1CNC(=O)Cn1ncc2ccccc21 | -
COc1ccc(Cl)cc1N(C)C(=O)c1cc2c(s1)-c1ccccc1OC2 | -
CCc1nnc(NC(=O)c2ccc(S(=O)(=O)N3CCC(C)CC3)cc2)o1 | -
FC(F)(F)c1nc(Nc2cccc3ccccc23)sc1-c1ccc(Cl)cc1 | -
Oc1cccc(Nc2nc(-c3ccncc3)cs2)c1 | -
COc1ccc(Oc2cc([N+](=O)[O-])cc3c2C(=O)Nc2cc(Cl)ccc2O3)cc1 | 0.418
COc1ccc(Nc2nc(-c3ccc(Cl)cc3)cs2)cc1 | -
CCOC(=O)N1CCC(Nc2c(NC3CCCCC3)c(=O)c2=O)CC1 | -
CCOC(=O)c1c(C)[nH]c(C)c1-c1cccc2ccccc12 | -
CCn1c(=O)cc(OCC(=O)Nc2cccc(Cl)c2)c2ccccc21 | -
Cc1ccccc1OCCCCCc1c(C)n[nH]c1C | -
COc1ccccc1Nc1cc(C(F)(F)F)nc2c(OC)ccc(OC)c12 | 0.2
CCc1nnc(NC(=O)c2ccc(S(=O)(=O)N(CC)c3ccccc3)cc2)o1 | 0.073
CCCCCCC(=O)Nc1c2c(nc3c1CCC3)CCCC2 | -
O=C(Nc1nnc(C2CC2)o1)c1ccc(S(=O)(=O)N2CCCCCC2)cc1 | 0.0011
COCCCNC(=O)CS(=O)(=O)Cc1nc(-c2ccc(OC)cc2)oc1C | -
CC(C)=C1C2C=CC1C1C(=O)N(c3ccccn3)C(=O)C21 (stereo not given) | -
